Test results as given in paper PMC8222333, “AsCas12a ultra nuclease facilitates the rapid generation of therapeutic cell medicines”.

How the values were obtained:
Assay in all cases: Spec-seq (native PAGE EMSA with sequencing of bound and unbound); 25 mM Tris-HCl pH 7.4, 150 mM KCl, 5 mM MgCl2, 10% glycerol, 1 mM DTT, 40 ng/uL salmon sperm DNA; 400 nM Cas12a, 480 nM crRNA, 50 nM library, 37 C 1 h; native PAGE at room temperature; high values mean tight binding
Details in all cases: protein: recombinant
dAsCas12a E174R = dAsCas12a E174R (Acidaminococcus sp., UniProt U2UMQ6 1-1307, E174R;D908A;E993A;D1235A);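 also: relative affinity from the bound to unbound sequence frequency ratio in Spec-seq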
dAsCas12a S542R = dAsCas12a S542R (Acidaminococcus sp., UniProt U2UMQ6 1-1307, S542R;D908A;E993A;D1235A);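 also: relative affinity from the bound to unbound sequence frequency ratio in Spec-seq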
d-enCas12a = d-enCas12a (Acidaminococcus sp., UniProt U2UMQ6 1-1307, E174R;S542R;K548R;D908A;E993A;D1235A)
d-enCas12a-Ultra = d-enCas12a-Ultra (Acidaminococcus sp., UniProt U2UMQ6 1-1307, E174R;S542R;K548R;M537R;F870L;D908A;E993A;D1235A);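 also: relative affinity from the bound to unbound sequence frequency ratio in Spec-seq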
dAsCas12a Ultra = dAsCas12a Ultra (Acidaminococcus sp., UniProt U2UMQ6 1-1307, M537R;F870L;D908A;E993A;D1235A)
dAsCas12a K548R = dAsCas12a K548R (Acidaminococcus sp., UniProt U2UMQ6 1-1307, K548R;D908A;E993A;D1235A)

Row | Binder | binding signal (dAsCas12a E174R) | binding signal (dAsCas12a S542R) | binding signal (d-enCas12a) | binding signal (d-enCas12a-Ultra) | binding signal (dAsCas12a Ultra) | binding signal (dAsCas12a K548R)
1 | AATG (dsDNA) DNA 1: GCTATCTAGTGCTCAGTACGCACTGAATGAGGAAACTTCTGGCAGGACCAGGTCATGAGATCGGAAGAGCACACGTCTGAACTCCAGTCA DNA 2: TGACTGGAGTTCAGACGTGTGCTCTTCCGATCTCATGACCTGGTCCTGCCAGAAGTTTCCTCATTCAGTGCGTACTGAGCACTAGATAGC RNA: AAUUUCUACUCUUGUAGAUAGGAAACUUCUGGCAGGACC | -8.3 lnKA | -8.21 lnKA | -3.79 lnKA | -1.81 lnKA |  | 
2 | TTAT (dsDNA) DNA 1: GCTATCTAGTGCTCAGTACGCACTGTTATAGGAAACTTCTGGCAGGACCAGGTCATGAGATCGGAAGAGCACACGTCTGAACTCCAGTCA DNA 2: TGACTGGAGTTCAGACGTGTGCTCTTCCGATCTCATGACCTGGTCCTGCCAGAAGTTTCCTATAACAGTGCGTACTGAGCACTAGATAGC RNA: AAUUUCUACUCUUGUAGAUAGGAAACUUCUGGCAGGACC | -8.07 lnKA | -7.55 lnKA | -4.53 lnKA | -2.12 lnKA | -8.23 lnKA | 
3 | ATCA (dsDNA) DNA 1: GCTATCTAGTGCTCAGTACGCACTGATCAAGGAAACTTCTGGCAGGACCAGGTCATGAGATCGGAAGAGCACACGTCTGAACTCCAGTCA DNA 2: TGACTGGAGTTCAGACGTGTGCTCTTCCGATCTCATGACCTGGTCCTGCCAGAAGTTTCCTTGATCAGTGCGTACTGAGCACTAGATAGC RNA: AAUUUCUACUCUUGUAGAUAGGAAACUUCUGGCAGGACC | -8.4 lnKA | -5.58 lnKA | -1.74 lnKA | -0.402 lnKA |  | 
4 | ACAT (dsDNA) DNA 1: GCTATCTAGTGCTCAGTACGCACTGACATAGGAAACTTCTGGCAGGACCAGGTCATGAGATCGGAAGAGCACACGTCTGAACTCCAGTCA DNA 2: TGACTGGAGTTCAGACGTGTGCTCTTCCGATCTCATGACCTGGTCCTGCCAGAAGTTTCCTATGTCAGTGCGTACTGAGCACTAGATAGC RNA: AAUUUCUACUCUUGUAGAUAGGAAACUUCUGGCAGGACC | -8.97 lnKA | -8.62 lnKA | -5.81 lnKA | -3.49 lnKA |  | 
5 | AAAT (dsDNA) DNA 1: GCTATCTAGTGCTCAGTACGCACTGAAATAGGAAACTTCTGGCAGGACCAGGTCATGAGATCGGAAGAGCACACGTCTGAACTCCAGTCA DNA 2: TGACTGGAGTTCAGACGTGTGCTCTTCCGATCTCATGACCTGGTCCTGCCAGAAGTTTCCTATTTCAGTGCGTACTGAGCACTAGATAGC RNA: AAUUUCUACUCUUGUAGAUAGGAAACUUCUGGCAGGACC | -8.92 lnKA | -8.45 lnKA | -5.69 lnKA | -3.07 lnKA |  | 
6 | TTCG (dsDNA) DNA 1: GCTATCTAGTGCTCAGTACGCACTGTTCGAGGAAACTTCTGGCAGGACCAGGTCATGAGATCGGAAGAGCACACGTCTGAACTCCAGTCA DNA 2: TGACTGGAGTTCAGACGTGTGCTCTTCCGATCTCATGACCTGGTCCTGCCAGAAGTTTCCTCGAACAGTGCGTACTGAGCACTAGATAGC RNA: AAUUUCUACUCUUGUAGAUAGGAAACUUCUGGCAGGACC | -7.11 lnKA | -3.01 lnKA | -1.14 lnKA | -0.323 lnKA | -6.85 lnKA | -8.63 lnKA
7 | TTAG (dsDNA) DNA 1: GCTATCTAGTGCTCAGTACGCACTGTTAGAGGAAACTTCTGGCAGGACCAGGTCATGAGATCGGAAGAGCACACGTCTGAACTCCAGTCA DNA 2: TGACTGGAGTTCAGACGTGTGCTCTTCCGATCTCATGACCTGGTCCTGCCAGAAGTTTCCTCTAACAGTGCGTACTGAGCACTAGATAGC RNA: AAUUUCUACUCUUGUAGAUAGGAAACUUCUGGCAGGACC | -8.42 lnKA | -7.46 lnKA | -4.03 lnKA | -1.65 lnKA | -8.15 lnKA | 
